Most compounds without a hit are left out; they make up all but 1.8% or so of the library.
PAD4 FP inh = human PAD4 inhibitors, primary screen, biochemical, fluorescence polarization, 1536-well format; 0.41% of 330,000 active; inhibition, % at 6.36 µM; recombinant PAD4, RCA probe fluorescence polarization; Protein-arginine deiminase type-4 (Homo sapiens), Q9UM07;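 active = percent inhibition above a cutoff equal to the mean of all tested compounds plus 3 SD, cut at about 15% in these data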;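 also: 0% = PAD4 with RCA probe and DMSO and 100% = probe without PAD4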
LYPLA1 inh = LYPLA1 inhibitors, primary screen, counter-screen for PME1 inhibitor project, biochemical, fluorescence polarization, FP-Rh probe ABPP | Acyl-protein thioesterase 1 (Homo sapiens), O75608 | recombinant LYPLA1 | inhibition, % at 5.9 µM | 0.16% of 320,000 active | AID 2174, 2009;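 active = inhibition above the mean of all tested compounds plus 3 SD, set per campaign, cut at about 14% in these data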;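 also: inhibitors block serine hydrolase probe labeling of LYPLA1 so polarization falls; 0% = enzyme with DMSO and 100% = wells lacking LYPLA1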
Target sequence (O75608 whole entry, looked up): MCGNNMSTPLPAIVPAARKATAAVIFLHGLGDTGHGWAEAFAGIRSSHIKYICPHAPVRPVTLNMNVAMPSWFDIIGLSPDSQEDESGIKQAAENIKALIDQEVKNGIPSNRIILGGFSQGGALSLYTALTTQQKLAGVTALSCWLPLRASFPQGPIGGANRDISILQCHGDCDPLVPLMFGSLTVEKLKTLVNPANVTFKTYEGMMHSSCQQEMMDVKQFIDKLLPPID
Fam108B counter = mouse Fam108B serine hydrolase inhibitors, primary screen, counter-screen for RBBP9 inhibitor project, biochemical, fluorescence polarization; recombinant Fam108B, FP-Rh probe fluorescence polarization; inhibition, % at 9.51 µM; 0.33% of 300,000 active; AID 1947, 2009;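 active = inhibition above the screen mean inhibition plus 3 SD, computed separately per campaign, cut at about 18% in these data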;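 also: inhibitors lower polarization as less probe binds the enzyme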
PME-1 inh = PME-1 inhibitors via competitive probe labeling, primary screen, biochemical, fluorescence polarization, FP-Rh probe, HTS. Protein phosphatase methylesterase 1 (Homo sapiens), Q9Y570. recombinant PME-1. inhibition, % at 5.9 µM. 0.53% of 320,000 active. AID 2130, 2009;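 active = inhibition above the campaign mean of all compounds plus 3 SD, cut at about 26% in these data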;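 also: competitive labeling of PME-1 active site by serine hydrolase directed probe; 0% = PME-1 with DMSO and 100% = wells lacking PME-1 enzyme; inhibitors block probe labeling so polarization falls and inhibition rises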
GSTO1 inh = inhibitors of recombinant GSTO1, primary screen, counter-screen for RBBP9 inhibitor project, biochemical, fluorescence polarization. activity-based probe fluorescence polarization. 1.1% of 300,000 active. AID 1974, 2009. inhibition, % at 5.96 µM;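 active = inhibition above the campaign mean inhibition plus 3 SD, cut at about 35% in these data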;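 also: 0% = GSTO1-1 with DMSO and 100% = wells lacking GSTO1-1 enzyme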
LYPLA2 counter = LYPLA2 inhibitors, primary screen, counter-screen for PME1 inhibitor project, biochemical, fluorescence polarization, FP-Rh probe ABPP. Acyl-protein thioesterase 2 (Homo sapiens), O95372. recombinant LYPLA2. inhibition, % at 5.9 µM. 0.38% of 320,000 active;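 active = inhibition above the screen-wide mean plus 3 SD, limit set per campaign, cut at about 26% in these data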;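 also: 0% = LYPLA2 with DMSO and 100% = wells lacking LYPLA2 enzyme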
Target sequence (O95372 whole entry, looked up): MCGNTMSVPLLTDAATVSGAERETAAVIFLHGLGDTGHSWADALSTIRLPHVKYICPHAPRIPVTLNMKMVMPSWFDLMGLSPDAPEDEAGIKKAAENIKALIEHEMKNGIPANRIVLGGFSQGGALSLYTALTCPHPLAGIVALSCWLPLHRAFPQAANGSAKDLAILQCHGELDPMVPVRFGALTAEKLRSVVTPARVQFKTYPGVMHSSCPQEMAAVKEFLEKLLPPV
GSTO1 inh conf = GSTO1 inhibitor hit confirmation, counter-screen for RBBP9 inhibitor project, biochemical, fluorescence polarization, triplicate; shares compounds with GSTO1 inh; recombinant GSTO1, probe fluorescence polarization; inhibition, % at 5.96 µM; 54% of 2,400 active; AID 2176, 2009;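 active = inhibition above the primary screen's cutoff, its mean inhibition plus 3 SD, cut at about 35% in these data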;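 also: loss of polarization as inhibitors block binding of rhodamine sulfonate ester activity probe; 0% = GSTO1 with DMSO and 100% = wells lacking GSTO1 enzyme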
LYPLA1 confirm = LYPLA1 inhibitors, retest, confirmation, counter-screen for PME1 inhibitor project, biochemical, fluorescence polarization, FP-Rh probe ABPP; shares compounds with LYPLA1 inh; recombinant LYPLA1; inhibition, % at 5.9 µM; 69% of 480 active;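 active = mean inhibition across replicates above the hit cutoff set in the primary screen, cut at about 15% in these data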;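 also: loss of FP-Rh probe labeling of LYPLA1 seen as lower polarization; 0% = LYPLA1 with DMSO and 100% = wells lacking LYPLA1 enzyme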
LYPLA2 confirm = LYPLA2 inhibitors, retest, confirmation, counter-screen for PME1 inhibitor project, biochemical, fluorescence polarization, FP-Rh probe ABPP. shares compounds with LYPLA2 counter. recombinant LYPLA2. inhibition, % at 5.9 µM. 72% of 1,100 active. AID 2232, 2010;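 active = mean inhibition across replicates above the hit cutoff set in the primary screen, cut at about 26% in these data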;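 also: blocked labeling of the enzyme by serine hydrolase FP-Rh probe lowers polarization; 0% = enzyme with DMSO and 100% = wells lacking LYPLA2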
PAD4 confirm = human PAD4 inhibitors, confirmation, biochemical, fluorescence polarization. 28% of 1,200 active. inhibition, % at 6.36 µM. recombinant PAD4, RCA probe fluorescence polarization. shares compounds with PAD4 FP inh;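 active = mean inhibition across replicates above the hit cutoff set by the earlier primary screen, cut at about 15% in these data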;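 also: inhibitors block active-site labeling by the probe so polarization falls; 0% = PAD4 with probe and DMSO and 100% = probe without PAD4 enzyme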
Starred values were filed as active, the others as inactive; · = no result shown.

SMILES	PAD4 FP inh	LYPLA1 inh	Fam108B counter	PME-1 inh	GSTO1 inh	LYPLA2 counter	GSTO1 inh conf	PAD4 confirm	others
CC1CCN(C(=O)COC(=O)c2cccc(NS(=O)(=O)c3ccccc3)c2)CC1	-6	-1	2	1	2	-2	·	·
Cc1[nH][nH]c(=O)c1C(c1c(C)[nH][nH]c1=O)c1cn(Cc2ccc(Cl)c(Cl)c2)c2ccccc12	33*	1	9	4	66*	8	56*	-6
COc1ccc(N/N=C/c2c(C(=O)O)ccc3ccccc23)cc1	-3	-11	6	11	15	-7	·	·
O=C1c2ccccc2C(=O)c2[nH]c(=O)[nH]c21	17*	-2	5	8	64*	-3	62*	2
COCCn1c(N)c(S(=O)(=O)c2cccs2)c2nc3ccccc3nc21	22*	-6	9	8	81*	-4	2	-5
Cc1ccc(C)c(N=Cc2cc3c(cc2[N+](=O)[O-])OCO3)c1	-18	-3	0	3	20	5	·	·
CCOC(=O)[C@@H]1[C@H]2COc3ccccc3[C@H]2N2C(=O)N(c3cccc(C)c3)C(=O)[C@]12C	-2	·	·	·	·	·	·	·
CC(=O)Nc1ccc(C(=O)N(C)C(C(=O)Nc2ccc(C)cc2)c2ccccn2)cc1 (stereo unspecified)	4	0	1	0	6	5	·	·
CCN(CC(=O)Nc1c(F)cccc1F)C(=O)c1cc([N+](=O)[O-])ccc1N1CCCCC1	0	-3	2	4	1	3	·	·
CCc1ccc(CNc2ccc3c(c2)ncn3CC)cc1	3	4	0	2	4	11	·	·
CN(C)c1ccc(N/C=C/C(=O)c2ccccc2)cc1	17*	0	0	1	62*	5	-1	-3
O=C1CS/C(=N/N=C/c2ccco2)N1Cc1ccc(F)cc1	-3	3	-1	-3	1	-3	·	·
O=[N+]([O-])c1cc(Cc2ccccc2)cc(C=Nc2ccc(N3CCOCC3)cc2)c1O	24*	-2	2	1	69*	5	5	-5
COc1ccc(CC(=O)NCCS(=O)(=O)N2CCN(c3ccc(F)cc3)CC2)cc1OC	1	-3	2	8	-4	1	·	·
O=[N+]([O-])c1cc(Br)c(O)c(C=Nc2ccc(N3CCOCC3)cc2)c1	54*	-1	6	-2	72*	6	-14	-1
S=C(Nc1ccc2nsnc2c1)N1CCCCCC1	50*	4	16	11	77*	5	79*	-4
O=C1C=C(O)c2cccc(O)c2C1=O	16*	0	3	14	43*	9	40*	4
COc1ccc2nc3ccccc3nc2c1N	25*	-1	0	6	60*	-1	9	-3
CCOc1ccc(C2OC34CCCCC3C(C#N)(C#N)C2(C#N)C(=N)O4)cc1OC (stereo unspecified)	35*	21*	17	21	39*	25	15	18*	LYPLA1 confirm=8
Cc1ccc(SC2CC(=O)N(c3ccc4c(c3)OCCO4)C2=O)cc1 (stereo unspecified)	-1	-3	4	-3	-1	-2	·	·
Nc1cccc(N2C(=O)c3cccc4c(N)ccc(c34)C2=O)c1	7	5	12	3	5	6	·	·
CN(C)c1ccc(N/C=C/C(=O)C(C)(C)C)cc1	18*	-4	6	6	83*	-5	13	-9
CNC1=C(N(C(C)=O)c2ccc(Br)cc2)C(=O)c2ccccc2C1=O	47*	3	10	19	73*	1	63*	16*
O=C1C(N2CCOCC2)=C(n2nnc3ccccc32)C(=O)c2ccccc21	23*	-2	11	0	77*	14	84*	15*
COC(=O)CSc1nc2cc(C)ccc2cc1C#N	-12	-4	-5	3	-1	1	·	·
SMILES	PAD4 FP inh	LYPLA1 inh	Fam108B counter	PME-1 inh	GSTO1 inh	LYPLA2 counter	GSTO1 inh conf	PAD4 confirm	others
CCCCCCN1CC(=O)N2[C@@H](Cc3c([nH]c4ccccc34)C2(C)C)C1=O	-1	-4	1	-5	8	10	·	·
O=C(Nc1ccc(N2CCN(C(=O)c3ccco3)CC2)cc1)c1ccc(Br)cc1	-1	1	-3	-10	2	-1	·	·
Cc1cccc(CSCC(=O)NCc2ccc(S(N)(=O)=O)cc2)c1	2	8	2	-2	6	5	·	·
COc1ccc(S(=O)(=O)Nc2cc(SCC(=O)O)c(O)c3ccccc23)cc1	35*	5	18	23	81*	28*	54*	-7	LYPLA2 confirm=28*
Cc1ccc(S(=O)(=O)NCC(=O)N2CCCC2C(=O)O)cc1 (stereo unspecified)	3	1	0	1	-5	4	·	·
CCN(CC)S(=O)(=O)c1ccc(C)c(NS(=O)(=O)c2cc(/C=C/C(=O)O)cc(OC)c2OC)c1	53*	-2	1	-9	39*	-7	24	-10
COc1cccc(/C=N/Nc2nnc(C)n2N)c1O	39*	0	-1	-3	41*	0	1	0
Cc1nn(-c2ccccc2)c2c1C(c1ccc(F)cc1F)C(C#N)=C(N)O2 (stereo unspecified)	6	-2	4	-7	27	5	·	·
COc1ccc(OC)c(/C=N/NC(=O)c2ccc3nc[nH]c3c2)c1	-2	-2	-1	0	5	-2	·	·
Nn1cnnc1N/N=C/c1ccc(Cl)c([N+](=O)[O-])c1	56*	-1	-4	-2	39*	-7	6	-1
